Inconclusive results are not listed. The source made the active and inactive calls. Calls come from the whole dose curve; as a rule, active = well fitted inhibition curve with a large enough effect; inconclusive = small, poorly fitted or top-dose-only effect; inactive = flat fitted curve, though single readings scatter.
Tests used:
Assay in all cases: qHTS profiling for inhibitors of Plasmodium falciparum proliferation (AID 504749); note: nearly all actives have a fitted effect of over 60% in size
Settings in all cases: P. falciparum in erythrocytes, SYBR Green DNA, 72 h; series mostly up to 28.7 µM
CP203 = test system: CP203
Outline: (§1)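 Readout was DNA-dye fluorescence from lysed cultures, ex 485/em 535 nm. Parasitized red cells had grown 72 h with compound; data scaled between 0.29 uM artemisinin and DMSO wells and corrected using vehicle-only plates.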

CP211 = test system: CP211
Outline: as §1

CP215 = test system: CP215
Outline: as §1

CP217 = test system: CP217
Outline: as §1

CP237 = test system: CP237
Outline: as §1

CP238 = test system: CP238
Outline: as §1

CP247 = test system: CP247
Outline: as §1

CP250 = test system: CP250
Outline: as §1

CP252 = test system: CP252
Outline: as §1

CP256 = test system: CP256
Outline: as §1

Measured: Potency
Potency is the fitted concentration of half-maximal effect.

Cc1c(-c2ccccc2)oc2c(C(=O)OCCN3CCCCC3)cccc2c1=O
inactive: CP203 | CP211 | CP215 | CP217 | CP237 | CP238 | CP247 | CP250 | CP252 | CP256

CCNC(=O)NCc1cccc(Cl)c1
inactive: CP203 | CP211 | CP215 | CP217 | CP237 | CP238 | CP247 | CP250 | CP252 | CP256

Cc1cccc(C)c1NC(=O)c1ccccc1C(=O)O
inactive: CP203 | CP211 | CP215 | CP217 | CP237 | CP238 | CP247 | CP250 | CP252

CCCCNc1ccc(C(=O)OCCOCCOCCOCCOCCOCCOCCOCCOCCOC)cc1
inactive: CP203 | CP211 | CP215 | CP217 | CP237 | CP238 | CP247 | CP250 | CP252 | CP256

CC(C)CCCC(C)N (stereo not given)
inactive: CP203 | CP211 | CP215 | CP217 | CP237 | CP238 | CP247 | CP250 | CP252 | CP256

NS(=O)(=O)c1ccc(Cl)c(S(N)(=O)=O)c1
inactive: CP203 | CP211 | CP215 | CP217 | CP237 | CP238 | CP247 | CP250 | CP252 | CP256

CCCCCCCCCCCCCC(=O)OC(C)C
inactive: CP203 | CP211 | CP215 | CP217 | CP237 | CP238 | CP247 | CP250 | CP252 | CP256

Cc1ccc(O)c([C@H](CCN(C(C)C)C(C)C)c2ccccc2)c1
active: CP203 3.79 µM | CP211 9.53 µM | CP215 6.75 µM | CP217 5.01 µM | CP237 5.01 µM | CP238 4.47 µM | CP247 6.31 µM | CP250 11.2 µM | CP252 6.31 µM | CP256 7.94 µM

CCCCC(CC)COC(=O)c1ccc(N(C)C)cc1 (stereo not given)
inactive: CP203 | CP211 | CP215 | CP217 | CP237 | CP238 | CP247 | CP250 | CP252 | CP256

CCCCCCCCCCCCCCCCO
inactive: CP203 | CP211 | CP215 | CP217 | CP237 | CP238 | CP247 | CP250 | CP252 | CP256

Nc1nc(N)c(-c2ccccc2)s1
inactive: CP203 | CP211 | CP215 | CP217 | CP237 | CP238 | CP247 | CP250 | CP252 | CP256

NC(=O)n1c(O)c(C(=O)c2cccs2)c2cc(Cl)ccc21
inactive: CP203 | CP211 | CP215 | CP217 | CP237 | CP238 | CP247 | CP250 | CP252 | CP256

CCNC(=O)/C=C/c1cccc(Br)c1
inactive: CP203 | CP211 | CP215 | CP217 | CP237 | CP238

CCCCCCCCCCCCSCCOCCO
inactive: CP203 | CP211 | CP215 | CP217 | CP237 | CP238 | CP247 | CP250 | CP252 | CP256

CC(=O)OC[C@H]1O[C@@H](n2ncc(=O)[nH]c2=O)[C@H](OC(C)=O)[C@@H]1OC(C)=O
inactive: CP203 | CP211 | CP215 | CP217 | CP237 | CP238 | CP247 | CP250 | CP252 | CP256

FC(F)(F)C(F)(F)C(F)(F)C(F)(F)C(F)(F)C(F)(F)C(F)(F)C(F)(F)Br
inactive: CP203 | CP211 | CP215 | CP217 | CP237 | CP238 | CP247 | CP250 | CP252 | CP256

Nc1nc(-c2ccccc2)c(Br)c(=O)[nH]1
inactive: CP203 | CP211 | CP215 | CP217 | CP237 | CP238 | CP247 | CP250 | CP252 | CP256

CC(=O)Oc1ccc(C)cc1
inactive: CP203 | CP211 | CP215 | CP217 | CP237 | CP238 | CP247 | CP250 | CP252 | CP256

O=C(O)CCC(=O)Nc1ccc(S(=O)(=O)Nc2nccs2)cc1
inactive: CP203 | CP211 | CP215 | CP217 | CP237 | CP238 | CP247 | CP250 | CP252 | CP256

Cc1cc(-c2ccccc2)nnc1NCCN1CCOCC1
inactive: CP203 | CP211 | CP215 | CP217 | CP237 | CP238 | CP247 | CP250 | CP252 | CP256

CC1=C(C(=O)O)N2C(=O)[C@@H](NC(=O)[C@H](N)c3ccccc3)[C@H]2SC1
inactive: CP203 | CP211 | CP215 | CP217 | CP237 | CP238 | CP247 | CP250 | CP252 | CP256

OC[C@H]1O[C@@H]2O[C@H]3[C@H](O)[C@@H](O)[C@@H](O[C@H]4[C@H](O)[C@@H](O)[C@@H](O[C@H]5[C@H](O)[C@@H](O)[C@@H](O[C@H]6[C@H](O)[C@@H](O)[C@@H](O[C@H]7[C@H](O)[C@@H](O)[C@@H](O[C@H]8[C@H](O)[C@@H](O)[C@@H](O[C@H]1[C@H](O)[C@H]2O)O[C@@H]8CO)O[C@@H]7CO)O[C@@H]6CO)O[C@@H]5CO)O[C@@H]4CO)O[C@@H]3CO
inactive: CP203 | CP211 | CP215 | CP217 | CP237 | CP238 | CP247 | CP250 | CP252 | CP256

Reference: PubChem BioAssay (NCATS)
